The values below come from PubChem BioAssay (NCI).

About 83,000 compounds went through this panel and 20% of them were active in at least one assay; those are over-represented in the sample as a whole.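 Testing used 96-well plates and a 48-hour single-concentration exposure. Example: -40 means 40% of the starting cells died.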 Unmarked numbers belong to inactive results. Calls of active or inactive are those of the source. The calls were made as follows: active = growth percent below 10; inactive = the rest.

Test systems include DU-145 prostate; K-562 leukemia; MALME-3M melanoma; MDA-MB-231 breast; RXF 393 renal; SF-268 CNS; SF-295 CNS; SF-539 CNS; UACC-257 melanoma; M14 melanoma.
Holding throughout (test): NCI-60 one-dose screen, 48 h (100 = growth as untreated, 0 = no growth, -100 = all killed)
Common to all, as to conditions: 10 µM unless noted

As for `CCC(=C(c1ccc(OCCN2CCCC2)cc1)c1ccc(OCCN2CCCC2)cc1)c1ccc(Cl)cc1`, the growth in the experiment with DU-145 prostate is 26.4%; with K-562 leukemia it was -21.2% (active); in the experiment with MALME-3M melanoma, -82.1% (active); in the experiment with MDA-MB-231 breast, -70.9% (active); with RXF 393 renal, 13.7%; with SF-268 CNS, 49.8%. In addition, the growth in the experiment on SF-295 CNS is -61.9% (active); with SF-539 CNS, -88.4% (active); with UACC-257 melanoma, -58% (active); in the experiment on M14 melanoma, -75% (active).

On to `CCOC(=O)C1=C(NC)OCC1=O`, for which the growth with DU-145 prostate was 110%; with K-562 leukemia it was 99%; in the experiment with MALME-3M melanoma, 113%; in the experiment with MDA-MB-231 breast, 107%; with RXF 393 renal, 100%; in the experiment on SF-268 CNS, 98.6%. The growth was 106% in the experiment with SF-295 CNS, 104% in the experiment with SF-539 CNS, 92.5% in the experiment on UACC-257 melanoma and 102% with M14 melanoma.

With `O=C1/C(=C/c2ccccc2Br)COc2ccc(O)c(O)c21`, the growth was 13% with DU-145 prostate; 9.73% (active) in the experiment on K-562 leukemia; -8.51% (active) with MALME-3M melanoma; 0.858% (active) with MDA-MB-231 breast; 10.1% in the experiment on RXF 393 renal; 10.9% in the experiment on SF-268 CNS. For the same compound, the growth with SF-295 CNS was 62.9%; in the experiment with SF-539 CNS it was -25.7% (active); in the experiment on UACC-257 melanoma it was 19.7%; in the experiment on M14 melanoma it was 31.5%.

Consider `O=C(CI)NC1Oc2ccccc2-c2oc(=O)c(-c3ccccc3)cc21` (stereo not given), for which the growth with DU-145 prostate was -93.8% (active); in the experiment on K-562 leukemia, -13% (active); with MALME-3M melanoma, -77.1% (active); in the experiment with MDA-MB-231 breast it was -68.8% (active); in the experiment with RXF 393 renal, -89.4% (active); in the experiment with SF-268 CNS, -72.2% (active). In addition, the growth was 87.4% in the experiment on SF-295 CNS, -89.5% (active) in the experiment with SF-539 CNS, 77.3% with UACC-257 melanoma and -39.8% (active) in the experiment on M14 melanoma.

For the compound `CC(C)CCNC(=O)Cn1cccc(NC(=O)OCc2ccccc2)c1=O`, the growth with DU-145 prostate was 109%; in the experiment with K-562 leukemia, 114%; in the experiment with MALME-3M melanoma it was 104%; with MDA-MB-231 breast, 107%; with RXF 393 renal, 106%; in the experiment with SF-268 CNS it was 102%. Also, the growth in the experiment with SF-295 CNS was 107%; in the experiment on SF-539 CNS, 115%; in the experiment with UACC-257 melanoma, 104%; in the experiment on M14 melanoma, 116%.

Take `COc1ccc2[nH]cc(C(c3cc(F)cc(F)c3)c3c[nH]c4ccc(OC)cc34)c2c1`: the growth in the experiment on DU-145 prostate was 95.9%; in the experiment with K-562 leukemia it was 59%; in the experiment on MALME-3M melanoma it was 206%; in the experiment on MDA-MB-231 breast, 78.8%; in the experiment with RXF 393 renal it was 80.5%; in the experiment on SF-268 CNS, 80%. Moreover, the growth in the experiment with SF-295 CNS is 79.1%; with SF-539 CNS, 93.4%; in the experiment on UACC-257 melanoma it was 84.3%; with M14 melanoma, 86.6%.

Consider `COc1ccc(/C=C2\COc3ccc(O)cc3C2=O)c(OC)c1OC`, for which the growth in the experiment on DU-145 prostate was 46.2%; with K-562 leukemia, 17.7%; in the experiment with MALME-3M melanoma, 78.2%; in the experiment on MDA-MB-231 breast, 82.9%; with RXF 393 renal, 111%; in the experiment with SF-268 CNS, 93.4%. Besides, the growth is 98.3% in the experiment on SF-295 CNS, 81.6% with SF-539 CNS, 97.2% in the experiment on UACC-257 melanoma and 86% in the experiment with M14 melanoma.

On to `CC(C)OC(=O)c1ccc2[nH]c(O)c(C(=Nc3ccc(N(C)C(=O)CN4CCN(C)CC4)cc3)c3ccccc3)c2c1`, for which the growth with DU-145 prostate is -23% (active); with K-562 leukemia, -15.2% (active); with MALME-3M melanoma, -85% (active); in the experiment on MDA-MB-231 breast, -71.4% (active); in the experiment with RXF 393 renal it was -96.8% (active); in the experiment with SF-268 CNS it was -32.7% (active). The growth was -26.9% (active) in the experiment on SF-295 CNS, -95.6% (active) in the experiment on SF-539 CNS, -64.9% (active) in the experiment on UACC-257 melanoma and -85.1% (active) in the experiment with M14 melanoma.

Turning to `N#Cc1nn(-c2cc(=O)[nH]c3ccc(Cl)cc23)c(N)c1C#N`, the growth in the experiment with DU-145 prostate was 118%; in the experiment on K-562 leukemia, -43.9% (active); in the experiment with MALME-3M melanoma, 91.9%; in the experiment with MDA-MB-231 breast, 108%; with RXF 393 renal, 107%; in the experiment with SF-268 CNS, 113%. The growth is 97.6% with SF-295 CNS, 96% with SF-539 CNS, 87% in the experiment on UACC-257 melanoma and 93.7% in the experiment with M14 melanoma.

In the case of `C#Cc1ccc(NC(=O)c2ccc(/C=C/C(=O)c3nccn3C)cc2)cc1`, the growth in the experiment on DU-145 prostate is -86.8% (active); in the experiment with K-562 leukemia, 1.98% (active); in the experiment with MALME-3M melanoma, -38.4% (active); with MDA-MB-231 breast, -55.7% (active); in the experiment on RXF 393 renal it was -86.3% (active); with SF-268 CNS, -28.9% (active). Besides, the growth in the experiment on SF-295 CNS is -91.2% (active); in the experiment with SF-539 CNS, -96.7% (active); in the experiment with UACC-257 melanoma it was -19.6% (active); in the experiment on M14 melanoma it was -69.8% (active).

Turning to `CC(C)(C)c1cc(-c2nc3ccc(N4CCN(S(C)(=O)=O)CC4)cc3[nH]2)cc(C(C)(C)C)c1O`, the growth was 99.1% in the experiment on DU-145 prostate; 78.4% in the experiment with K-562 leukemia; 82.4% in the experiment with MALME-3M melanoma; 104% in the experiment on MDA-MB-231 breast; 92.6% with RXF 393 renal; 93.1% in the experiment on SF-268 CNS. For the same compound, the growth is 91.1% in the experiment on SF-295 CNS, 86.5% with SF-539 CNS, 98.9% with UACC-257 melanoma and 98.3% in the experiment on M14 melanoma.

For `OCc1cccc(-c2ccc3ncc(-c4nc(NC5CC5)ncc4F)n3c2)c1`, the growth with DU-145 prostate was 2.04% (active); with K-562 leukemia, 4.91% (active); in the experiment on MALME-3M melanoma it was -69% (active); in the experiment on MDA-MB-231 breast it was -15.6% (active); in the experiment with RXF 393 renal, -44.3% (active); with SF-268 CNS, -24.5% (active). Also, the growth was 4.24% (active) with SF-295 CNS, -61.2% (active) in the experiment with SF-539 CNS, -29.9% (active) in the experiment on UACC-257 melanoma and -39.4% (active) in the experiment on M14 melanoma.

As for `CCCC(=O)NC(c1ccc2c(c1)OCO2)c1ccc2cccnc2c1O` (stereo not given), the growth is 36.5% in the experiment with DU-145 prostate; 7.6% (active) with K-562 leukemia; 13.4% with MALME-3M melanoma; 31.2% with MDA-MB-231 breast; 18.3% in the experiment on RXF 393 renal; 15.8% with SF-268 CNS. Also, the growth with SF-295 CNS was 13.9%; in the experiment on SF-539 CNS it was 9.93% (active); in the experiment on UACC-257 melanoma, 19.1%; in the experiment on M14 melanoma, 4.9% (active).
